Source: PubChem BioAssay
Active and inactive are the calls of the source.

Legend:
[1] = system: Plasmodium falciparum Sir2 (PF13_0152, Sir2A); assay: pfSir2 binders on small-molecule microarrays, primary screen, biochemical, small-molecule microarray, 635 nm fluorescence (AID 1098); conditions: small-molecule microarray binding, fluorescence 635 nm; higher = more signal;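 also: score merges spot fluorescence intensity with its signal-to-noise ratio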
[2] = small-molecule microarray binders of probe aDKK1, primary screen, biochemical, biotinylated probe, 635/667 nm fluorescence (AID 1099); conditions: higher = more signal;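 also: score merges 667nm spot fluorescence with signal to noise across triplicate slides; reference of the scale not given here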
[3] = small-molecule microarray binders of probe aCHRDL2, primary screen, biochemical, biotinylated probe, 635/667 nm fluorescence (AID 1100); conditions: higher = more signal
[4] = splicing luciferase reporter signal modulators, primary screen, spliceosome inhibition project, cell-based, HEK293, splice +/- reporter (AID 1101); conditions: luminescence, 24 h, higher = more signal, called active from +8 up or from −8 down;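 also: HEK293 cells carrying a splicing-competent luciferase reporter gene; test concentration not given here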
[5] = target: Fibroblast growth factor 10 (Homo sapiens) (UniProt O15520); assay: FGF10 binders on small-molecule microarrays, primary screen, biochemical, small-molecule microarray, 635 nm fluorescence (AID 1102); conditions: FGF10 binding, fluorescence 635 nm, higher = more signal
[6] = system: glycogen synthase kinase-3 (GSK3A per assay name; protocol says GSK3B); assay: GSK3 binders on small-molecule microarrays, primary screen, biochemical, small-molecule microarray, 635 nm fluorescence, GSK3A (AID 1103); conditions: small-molecule microarray binding, fluorescence 635 nm; higher = more signal; also: the record names both GSK3A and GSK3B
[7] = target: Epidermal growth factor receptor (Homo sapiens) (UniProt P00533); assay: EGFR binders on small-molecule microarrays, primary screen, biochemical, small-molecule microarray, 635 nm fluorescence (AID 1104); conditions: EGFR binding, higher = more signal;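 also: score merges 667 nm emission intensity with spot signal to noise over triplicate slides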
[8] = target: Follistatin-related protein 3 (Homo sapiens) (UniProt O95633); assay: FSTL3 binders on small-molecule microarrays, primary screen, biochemical, small-molecule microarray, 635 nm fluorescence (AID 1105); conditions: FSTL3 binding, higher = more signal;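 also: score merges emission near 667 nm and signal to noise per printed spot across three slides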
[9] = target: Dickkopf-related protein 1 (Homo sapiens) (UniProt O94907); assay: DKK1 binders on small-molecule microarrays, primary screen, biochemical, small-molecule microarray, 635 nm fluorescence scan (AID 1106); conditions: DKK1 binding, higher = more signal;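 also: score merges emission near 667 nm with signal to noise over three replicate slides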
[10] = system: Inhibin beta A chain (activin A); assay: INHBA (activin A) binders on microarrays, primary screen, biochemical, small-molecule microarray, 635 nm fluorescence scan (AID 1107); conditions: small-molecule microarray binding, higher = more signal;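 also: mouse activin A protein probed at 4.33 µg/mL on printed slides; score merges bound-protein fluorescence near 667 nm with spot signal-to-noise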

Epidermal growth factor receptor (Homo sapiens), sequence (P00533 whole entry, looked up): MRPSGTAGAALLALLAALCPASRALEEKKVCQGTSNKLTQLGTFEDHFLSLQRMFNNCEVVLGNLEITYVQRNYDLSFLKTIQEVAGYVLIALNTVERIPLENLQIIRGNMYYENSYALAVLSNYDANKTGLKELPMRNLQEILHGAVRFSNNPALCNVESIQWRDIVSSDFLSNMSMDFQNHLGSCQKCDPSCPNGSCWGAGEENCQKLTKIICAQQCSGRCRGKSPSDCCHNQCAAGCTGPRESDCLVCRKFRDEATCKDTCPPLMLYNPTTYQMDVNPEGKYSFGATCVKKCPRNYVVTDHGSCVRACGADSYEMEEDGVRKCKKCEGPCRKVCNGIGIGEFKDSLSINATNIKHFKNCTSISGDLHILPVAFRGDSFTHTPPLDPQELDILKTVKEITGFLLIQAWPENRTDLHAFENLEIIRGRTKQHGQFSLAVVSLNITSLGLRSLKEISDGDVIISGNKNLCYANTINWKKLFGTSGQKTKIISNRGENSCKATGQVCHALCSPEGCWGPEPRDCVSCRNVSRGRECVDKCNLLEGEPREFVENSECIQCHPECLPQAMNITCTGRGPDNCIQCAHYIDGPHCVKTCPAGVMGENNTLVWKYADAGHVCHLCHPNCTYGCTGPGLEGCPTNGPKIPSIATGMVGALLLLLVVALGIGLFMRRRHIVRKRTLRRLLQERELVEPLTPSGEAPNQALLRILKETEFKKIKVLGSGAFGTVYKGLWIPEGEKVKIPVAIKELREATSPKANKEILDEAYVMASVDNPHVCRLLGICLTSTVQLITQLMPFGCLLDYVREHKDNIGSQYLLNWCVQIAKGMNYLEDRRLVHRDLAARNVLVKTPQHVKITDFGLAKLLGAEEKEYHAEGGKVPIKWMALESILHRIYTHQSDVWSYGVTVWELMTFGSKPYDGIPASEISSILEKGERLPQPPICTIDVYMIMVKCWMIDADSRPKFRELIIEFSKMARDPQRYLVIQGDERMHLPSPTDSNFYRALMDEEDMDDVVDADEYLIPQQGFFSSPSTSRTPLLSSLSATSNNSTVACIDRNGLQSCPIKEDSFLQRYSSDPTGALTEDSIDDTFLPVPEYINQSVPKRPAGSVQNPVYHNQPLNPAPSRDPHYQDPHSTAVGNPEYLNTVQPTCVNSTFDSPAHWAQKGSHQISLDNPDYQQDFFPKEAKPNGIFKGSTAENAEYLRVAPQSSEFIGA
Dickkopf-related protein 1 (Homo sapiens), sequence (O94907 whole entry, looked up): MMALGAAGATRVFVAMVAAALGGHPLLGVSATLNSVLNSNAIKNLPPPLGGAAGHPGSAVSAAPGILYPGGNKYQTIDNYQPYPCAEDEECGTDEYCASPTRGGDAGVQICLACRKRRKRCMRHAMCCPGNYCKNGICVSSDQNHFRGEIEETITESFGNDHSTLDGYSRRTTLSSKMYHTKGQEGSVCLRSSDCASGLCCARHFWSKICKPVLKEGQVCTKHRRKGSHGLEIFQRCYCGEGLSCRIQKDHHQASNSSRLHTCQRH
Follistatin-related protein 3 (Homo sapiens), sequence (O95633 whole entry, looked up): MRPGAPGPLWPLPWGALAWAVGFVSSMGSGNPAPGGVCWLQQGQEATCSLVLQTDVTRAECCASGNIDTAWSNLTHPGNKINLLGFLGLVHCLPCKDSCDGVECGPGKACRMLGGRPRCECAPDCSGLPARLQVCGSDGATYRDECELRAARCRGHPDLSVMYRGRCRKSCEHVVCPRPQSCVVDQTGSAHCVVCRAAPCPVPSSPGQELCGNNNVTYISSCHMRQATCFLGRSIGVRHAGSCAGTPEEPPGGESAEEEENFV
Fibroblast growth factor 10 (Homo sapiens), sequence (O15520 whole entry, looked up): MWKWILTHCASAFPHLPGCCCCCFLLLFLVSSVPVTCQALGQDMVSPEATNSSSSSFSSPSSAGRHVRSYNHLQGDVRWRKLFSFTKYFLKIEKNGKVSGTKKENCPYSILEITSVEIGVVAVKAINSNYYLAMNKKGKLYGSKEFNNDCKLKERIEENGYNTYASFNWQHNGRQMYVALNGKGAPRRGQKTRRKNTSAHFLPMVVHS

Structure (SMILES) | composite z-score [1] | composite z-score [2] | composite z-score [3] | z-score [4] | composite z-score [5] | composite z-score [6] | composite z-score [7] | composite z-score [8] | composite z-score [9] | composite z-score [10]
[N-]=[N+]=NCc1ccccc1[C@H]1OC(c2ccc(OCCCO)cc2)=N[C@@]1(Cc1ccccc1N=[N+]=[N-])C(=O)NCc1ccccc1 | 1.01 | 1.09 | 1.1 | 0.672 (inactive) | 1.03 | 1.04 | -0.296 | 0.62 | -0.193 | 1.13
[N-]=[N+]=NCc1ccccc1C[C@@]1(C(=O)N2CCOCC2)N=C(c2ccc(OCCCO)cc2)O[C@@H]1c1ccccc1N=[N+]=[N-] | 1.45 | 1.41 | 1.31 | -0.531 (inactive) | 1.42 | 0.683 | -0.11 | 0.436 | -0.433 | 1.32
C=CC[C@]1(C(N)=O)N=C(c2ccc(OCCCO)cc2)O[C@H]1c1ccccc1CN=[N+]=[N-] | 0.255 | 0.683 | 1.24 | -0.783 (inactive) | 0.0555 | 0.518 | -1.03 | -0.325 | -0.632 | 1.46
C=CC[C@]1(C(=O)N2CCCCC2)N=C(c2ccc(OCCCO)cc2)O[C@H]1c1ccccc1N=[N+]=[N-] | 1.55 | 1.26 | 1.42 | -0.461 (inactive) | 0.975 | 1.27 | 0.292 | 1.3 | -0.0913 | 1.06
CO[C@H]1COC(=O)[C@H](C)NC(=O)CC=C[C@@H](C)[C@H](NS(=O)(=O)c2ccc(C)cc2)COC(=O)CC=C[C@@H]1C | 0.997 | -0.667 | -1.28 | -0.489 (inactive) | 0.27 | -0.0078 | 0.778 | 0.956 | 0.979 | 1.47
O=C1NC(=O)C2C1C=CC(C(O)C=Cc1ccc([N+](=O)[O-])cc1)N2Nc1ccccn1 (stereo not given) | 1.1 | 0.141 | 0.239 | 1.5 (inactive) | 0.267 | -0.0039 | 1.07 | 0.479 | 0.697 | 1.32
COCCCNC(=O)[C@@]1(Sc2ccc(C)cc2)CC(=O)N(Cc2cc(C(F)(F)F)cc(C(F)(F)F)c2)[C@@H]1c1ccc(CO)cc1I | 1.84 | 0.46 | 1.19 | -1.26 (inactive) | -0.511 | -1.14 | -1.34 | -1.58 | -1.79 | 0.142
COC(=O)Cn1c(C(=O)N2CCCC2)cc2c1C[C@H]1CN(C(=O)c3ccccc3)[C@@](Cc3ccc(OC)cc3)(C(=O)OC)[C@@H]21 | 0.41 | 1.37 | 1.1 | -1.76 (inactive) | 0.388 | 0.203 | 0.559 | 0.348 | -0.467 | 1.04
CCOC(=O)C1=CC[C@@H](c2ccccc2)N(S(=O)(=O)c2ccc(C)cc2)[C@H]1C | 1.09 | 0.821 | 0.567 | -0.993 (inactive) | 1.4 | 0.312 | 1.02 | 1.38 | 0.635 | 0.258
COCCOC(=O)N1C(=O)[C@@]2(c3cc(C#CC4=CCCCC4)ccc31)[C@H](c1ccc(O)cc1)N1[C@H](c3ccccc3)[C@H](c3ccccc3)OC(=O)[C@H]1[C@@H]2C(=O)N1CCCCCCC1 | 0.84 | 0.854 | 0.842 | -0.476 (inactive) | 0.603 | 1.3 | 0.405 | 1.24 | 0.948 | 1.6
CCN1C(C)=C(C(=O)OC)[C@@H](c2ccccc2)N2C(=O)[C@@]3(C(=O)OC)O[C@@]12[C@@H]1C(=O)N(c2ccccc2)C(=O)[C@@H]13 | 0.286 | 0.0355 | -0.253 | -1.66 (inactive) | 1 | 0.85 | 0.472 | 1.24 | 0.4 | -0.545
CO[C@@H]1COC(=O)[C@H](C)NC(=O)CC=C[C@@H](C)[C@H](OC)COC(=O)[C@H](C)NC(=O)CC=C[C@H]1C | 0.343 | -0.58 | -0.717 | -0.415 (inactive) | 0.43 | 0.57 | 0.55 | 0.66 | 0.503 | 0.136
C=C(COC)/C(=C/C[C@H](OC(C)=O)c1ccc(OCCO)cc1)c1cnc2ccccc2c1 | -0.407 | 0.231 | -0.146 | -1.48 (inactive) | 0.741 | 0.844 | 0.716 | 1.46 | 0.766 | 1.8
CCCC=C(CCC)[C@@H](NS(=O)(=O)c1ccc(-c2ccccc2)cc1)c1ccc(C(=O)OC)cc1 | -0.127 | 0.224 | 0.516 | -2.72 (inactive) | -0.632 | -0.84 | -0.243 | -0.875 | -0.422 | 0.573
C=CCC(OC(C)=O)[C@@H]1[C@@H](N(Cc2ccc(-c3ccccc3)cc2)C(=O)c2ccc(-c3ccccc3)cc2)c2cc(OCCCO)ccc2N1C(=O)Cc1ccc(OC)cc1 (stereo not given in full) | -0.322 | 0.0651 | 0.026 | -0.792 (inactive) | 0.035 | -0.0305 | -0.25 | 0.491 | -0.345 | 1.28
Cc1ccc(S(=O)(=O)N2[C@@H](c3ccccc3)C(C(=O)O)=CC[C@H]2c2ccccc2)cc1 | 0.0714 | 0.153 | 0.431 | -0.258 (inactive) | 0.476 | -0.0481 | 0.197 | 0.169 | -0.454 | 0.512
C=CCOC(=O)[C@@H]1[C@H]2C(=O)O[C@H](c3ccccc3)[C@H](c3ccccc3)N2[C@H](c2ccc(OCCOC(=O)[C@H]3C[C@H]4C(=O)N5CCC[C@H]5C(=O)N4[C@H]3c3ccc(O)cc3)cc2)[C@@]12C(=O)Nc1ccccc12 | 1.04 | 0.264 | 0.573 | -1.3 (inactive) | 0.883 | 1.18 | 0.689 | 1.34 | 0.921 | 0.668
COc1cc2c(cc1OC)CN(C(=O)[C@@H]1[C@H]3C(=O)O[C@H](c4ccccc4)[C@H](c4ccccc4)N3[C@H](c3ccccc3OCCO)[C@@]13C(=O)Nc1ccccc13)CC2 | 1.6 | -0.682 | -0.73 | -0.239 (inactive) | 0.748 | 1.29 | 0.0883 | 0.317 | -0.134 | 0.358
NC(=O)NCC#Cc1ccc2c(c1)[C@]1(C(=O)N2)[C@H](C(N)=O)[C@H]2C(=O)O[C@H](c3ccccc3)[C@H](c3ccccc3)N2[C@@H]1c1ccccc1OCCO | 0.628 | 0.371 | 0.482 | -0.328 (inactive) | 1.06 | 0.343 | 0.269 | 1.02 | 0.576 | 1.02
COC(=O)[C@@]1(Cc2ccccc2)[C@H]2c3cc(C(=O)N4CCCC4)n(CCN4CNCC4=O)c3C[C@H]2CN1C(=O)c1ccccc1 | 0.0939 | 0.862 | 0.904 | 2.52 (inactive) | 0.0557 | 0.77 | 0.0908 | 0.47 | -0.292 | 1.05
COCCOC(=O)N1C(=O)[C@@]2(c3cc(C#CC4=CCCCC4)ccc31)[C@H](C(=O)NC[C@H](O)c1ccccc1)[C@H]1C(=O)O[C@H](c3ccccc3)[C@H](c3ccccc3)N1[C@@H]2c1ccccc1OCCO | 1.28 | 0.659 | 0.635 | -1.5 (inactive) | 0.533 | 1.05 | 0.366 | 1.08 | 0.599 | 1.13
C=C(C(=O)CC[C@H](OC(=O)c1ccccc1-c1ccccc1C(=O)O)c1ccc(CO)o1)C(C)C | 0.75 | -0.209 | -0.558 | -0.107 (inactive) | 1.45 | 0.914 | -0.0997 | 0.858 | 0.568 | 0.664
Cc1ccc(S[C@]2(C(=O)NCCN3CCOCC3)CC(=O)N(C3Cc4ccccc4C3)[C@@H]2c2ccc(CO)cc2I)cc1 | 1.84 | 0.696 | 1.18 | -1.16 (inactive) | -0.303 | -0.909 | -1.65 | -0.359 | -0.408 | 0.72
C[C@@H]1CC[C@H]2C(=O)N3[C@@H](CC[C@@H](C)[C@@H]3c3cccc(N4CCOCC4)c3)C(=O)N2[C@H]1c1cccc(N2CCOCC2)c1 | 1.15 | 0.335 | 0.189 | -0.188 (inactive) | 0.37 | 0.513 | 0.224 | 1.12 | 1.82 | 0.866
CCOC(=O)C[C@H]1[C@H](OC(=O)c2cc3ccccc3oc2=O)[C@@H](NC(=O)C2CCCCC2)c2cc(OCCCO)ccc2N1C(=O)c1ccc2ccccc2n1 | 0.631 | -0.245 | -0.273 | -0.34 (inactive) | 0.68 | 0.413 | 0.258 | 1.08 | 0.493 | 0.304
C[C@@H]1NC(=O)CC=C[C@@H](C)[C@@H]2C=C[C@H](O)[C@@H](COC(=O)[C@H](C)NC(=O)CC=C[C@@H](C)[C@@H]3C=C[C@H](O)[C@@H](COC1=O)O3)O2 | 0.231 | -0.555 | -0.925 | -1.61 (inactive) | 0.544 | 0.217 | 0.418 | 0.632 | 0.849 | 0.0277
COC(=O)C[C@H]1O[C@]2(C(=O)N(Cc3ccccc3)c3ccc(I)cc32)[C@@H](C)[C@@H]1[Si](C)(C)c1ccc(OC)cc1 | -0.237 | 0.19 | 0.533 | -0.853 (inactive) | 0.0095 | -1.19 | -0.398 | -0.192 | -0.524 | 0.413
